What all share (assay): NCI-60 one-dose screen, 48 h (100 = growth as untreated, 0 = no growth, -100 = all killed)
One assay has as its system NCI-H226 lung. As to conditions: 10 µM.
The next assay deals with NCI-H322M lung. As to conditions: 10 µM.
The test system of the next assay is HOP-62 NSCLC. The settings on record: 10 µM.
The test system of the next assay is NCI-H460 lung. As to conditions: 10 µM.
The next assay concerns NCI-H522 lung. The settings on record: 10 µM.
For a further assay, the system named is COLO 205 colon. The settings on record: 10 µM.
The next assay deals with DU-145 prostate. As to conditions: 10 µM.
The next assay relates to SF-268 CNS. The settings on record: 10 µM.
The subject of the next assay is SF-295 CNS. As to conditions: 10 µM.
The next assay deals with SF-539 CNS. As to conditions: 10 µM.
A further assay relates to UACC-257 melanoma. As to conditions: 10 µM.
The test system of another assay is M14 melanoma. The settings on record: 10 µM.
For another assay, the system named is HCT-15 colon. As to conditions: 10 µM.
Another assay concerns HT29 colon. As to conditions: 10 µM.
For another assay, the system named is SNB-19 CNS. As to conditions: 10 µM.
The next assay has as its system U251 CNS. The settings on record: 10 µM.
A further assay relates to SK-MEL-5 melanoma. The settings on record: 10 µM.
The test system of a further assay is UACC-62 melanoma. As to conditions: 10 µM.
For another assay, the system named is SK-MEL-2 melanoma. As to conditions: 10 µM.
The subject of another assay is HL-60(TB) leukemia. As to conditions: 10 µM unless noted.

This is part of a sample that, as a whole, favours compounds with a hit. Of some 83,000 tested, about 20% had one in any assay.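 The test compound was applied at a single concentration to cells in 96-well plates for 48 hours, and percent growth was recorded.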 Unmarked numbers belong to inactive results. The source made the active and inactive calls. The calls were made as follows: active = growth percent below 10; inactive = the rest.

In the case of `CC12CCC3(CCC(=O)NCCCNc4ccnc5cc(Cl)ccc45)[C@@](C)(OO[C@]3(C)O1)O2`, the growth was 0.706% (active) with NCI-H226 lung; 27.5% in the assay with NCI-H322M lung; -6.39% (active) in the assay with HOP-62 NSCLC; 7.06% (active) in the assay with NCI-H460 lung; -50.4% (active) with NCI-H522 lung; 36.7% with COLO 205 colon. Also, the growth was 38.2% in the assay with DU-145 prostate; 5.01% (active) in the assay on SF-268 CNS; -1.94% (active) in the assay on SF-295 CNS; -65.6% (active) in the assay on SF-539 CNS; 51.1% in the assay on UACC-257 melanoma; -2.43% (active) in the assay with M14 melanoma. Also, the growth in the assay on HCT-15 colon is 6.51% (active); in the assay on HT29 colon, 10.7%; with SNB-19 CNS, 7.99% (active); with U251 CNS it was -28.8% (active); in the assay on SK-MEL-5 melanoma, 14.2%; with UACC-62 melanoma, 11.1%. In addition, the growth is 23.3% with SK-MEL-2 melanoma and 14.9% in the assay on HL-60(TB) leukemia.
`COC(=O)C[C@](O)(CCC(C)C)C(=O)O[C@H]1C(OC)=C[C@@]23CCCN2CCc2cc4c(cc2[C@@H]13)OCO4`: the growth is -20.4% (active) in the assay on NCI-H226 lung; -9.27% (active) with NCI-H322M lung; 4.64% (active) in the assay on HOP-62 NSCLC; -26.2% (active) in the assay on NCI-H460 lung; -70% (active) in the assay on NCI-H522 lung; -55.4% (active) in the assay on COLO 205 colon. The growth is -24.1% (active) with DU-145 prostate; -21.7% (active) with SF-268 CNS; -23.6% (active) with SF-295 CNS; -51.4% (active) in the assay on SF-539 CNS; -30.9% (active) in the assay on UACC-257 melanoma; -76.4% (active) in the assay with M14 melanoma. Besides, the growth with HCT-15 colon is -29.7% (active); in the assay on HT29 colon, -47.5% (active); in the assay with SNB-19 CNS it was -28.3% (active); in the assay on U251 CNS, -25.2% (active); with SK-MEL-5 melanoma it was -70.4% (active); in the assay on UACC-62 melanoma, -25.2% (active). Besides, the growth in the assay with SK-MEL-2 melanoma was -46.4% (active); with HL-60(TB) leukemia, -38.5% (active).
Consider `CN1C/C(=C\c2ccc(O)cc2O)c2[o+]c3cc(O)ccc3cc2C1`, for which the growth in the assay with HL-60(TB) leukemia is 46.8%.
Consider `C=CCN=C([Se])NC(=O)c1ccc2c(c1)OCO2`, for which the growth in the assay on NCI-H226 lung was 119%; with NCI-H322M lung, 14.8%; in the assay on HOP-62 NSCLC, 26.9%; with NCI-H460 lung, 18.3%; with NCI-H522 lung, 105%; with COLO 205 colon it was 122%. For the same compound, the growth with DU-145 prostate was 101%; in the assay with SF-268 CNS, 110%; in the assay on SF-295 CNS it was 13.7%; in the assay on SF-539 CNS, 67.3%; in the assay with UACC-257 melanoma, 102%; in the assay with M14 melanoma, 86.8%. For the same compound, the growth was 97.1% with HCT-15 colon; 96% in the assay with HT29 colon; 39.2% in the assay with SNB-19 CNS; 36.2% in the assay with U251 CNS; 90.8% in the assay with SK-MEL-5 melanoma; 97.9% in the assay on UACC-62 melanoma. Also, the growth was 143% in the assay with SK-MEL-2 melanoma and 106% with HL-60(TB) leukemia.
Regarding `COc1ccc(OC)c(/C=C/C(=O)c2nc3ccccc3n2Cc2ccc(F)cc2)c1`, the growth with NCI-H226 lung was -42.4% (active); in the assay on NCI-H322M lung, 6.69% (active); in the assay with HOP-62 NSCLC, -40.4% (active); in the assay on NCI-H460 lung, -30.9% (active); in the assay on NCI-H522 lung it was -52.4% (active); in the assay on COLO 205 colon it was -58.3% (active). Besides, the growth in the assay on DU-145 prostate was 4.91% (active); in the assay on SF-268 CNS, 14.8%; in the assay with SF-295 CNS it was -21.3% (active); in the assay on SF-539 CNS, -80.4% (active); in the assay on UACC-257 melanoma, 15.3%; in the assay on M14 melanoma, -7.79% (active). The growth in the assay with HCT-15 colon is -61.8% (active); in the assay on HT29 colon it was -44.7% (active); with SNB-19 CNS it was -38.9% (active); in the assay on U251 CNS it was -74% (active); with SK-MEL-5 melanoma, -21.1% (active); in the assay on UACC-62 melanoma, -57.6% (active). For the same compound, the growth with SK-MEL-2 melanoma was -28.2% (active); in the assay on HL-60(TB) leukemia, -11.3% (active).
Consider `COc1ccc(/C=C/C(=O)c2nc3ccccc3n2Cc2ccc(Br)cc2)cc1`, for which the growth in the assay with NCI-H226 lung was 69.7%; in the assay with NCI-H322M lung, 73.9%; in the assay on HOP-62 NSCLC, 92.8%; in the assay on NCI-H460 lung, 57.8%; in the assay on NCI-H522 lung, 76.4%; in the assay on COLO 205 colon it was 91.4%. Further, the growth in the assay on DU-145 prostate is 61.9%; with SF-268 CNS, 68%; in the assay on SF-295 CNS it was 81.9%; in the assay on SF-539 CNS, 78.3%; in the assay on UACC-257 melanoma, 72.3%; with M14 melanoma, 72.5%. In addition, the growth in the assay on HCT-15 colon was 38.8%; with HT29 colon, 64.9%; with SNB-19 CNS it was 74.4%; with U251 CNS it was 50.2%; in the assay with SK-MEL-5 melanoma it was 83.3%; with UACC-62 melanoma it was 65%. The growth in the assay on SK-MEL-2 melanoma is 88.8%; in the assay with HL-60(TB) leukemia, 41.2%.
For `O=C(/C=C/c1ccccc1)c1nc2ccccc2n1Cc1ccc(F)cc1`, the growth in the assay with NCI-H226 lung was -48.5% (active); with NCI-H322M lung it was 37%; in the assay on HOP-62 NSCLC, -26% (active); in the assay with NCI-H460 lung, -28.9% (active); in the assay with NCI-H522 lung, -33% (active); in the assay with COLO 205 colon it was -43.4% (active). Also, the growth was 2.92% (active) in the assay with DU-145 prostate; 10.8% with SF-268 CNS; -11% (active) in the assay on SF-295 CNS; -89.1% (active) in the assay with SF-539 CNS; -1.28% (active) in the assay on UACC-257 melanoma; -20.8% (active) with M14 melanoma. The growth with HCT-15 colon is -70.1% (active); in the assay on HT29 colon, -49.5% (active); in the assay with SNB-19 CNS it was -47.9% (active); with U251 CNS, -73.6% (active); in the assay with SK-MEL-5 melanoma, 11%; in the assay with UACC-62 melanoma, -39% (active). For the same compound, the growth in the assay with SK-MEL-2 melanoma was 18.9%; with HL-60(TB) leukemia, -25.3% (active).
Consider `COc1cc(OC)c(/C=C/C(=O)c2nc3ccccc3n2Cc2ccc(F)cc2)c(OC)c1`, for which the growth was 72.8% with NCI-H226 lung; 104% with NCI-H322M lung; 58.9% in the assay with HOP-62 NSCLC; 58.9% with NCI-H460 lung; 79.6% in the assay with NCI-H522 lung; 108% in the assay with COLO 205 colon. Further, the growth in the assay on DU-145 prostate was 92.1%; in the assay with SF-268 CNS it was 72.1%; in the assay with SF-295 CNS, 75.7%; in the assay with SF-539 CNS it was 60.9%; in the assay with UACC-257 melanoma, 98.3%; with M14 melanoma, 103%. The growth with HCT-15 colon is 78.9%; in the assay on HT29 colon, 90.2%; in the assay on SNB-19 CNS it was 51.5%; in the assay with U251 CNS it was 101%; in the assay on SK-MEL-5 melanoma, 88.6%; in the assay on UACC-62 melanoma it was 62.5%. Moreover, the growth was 104% with SK-MEL-2 melanoma and 67.7% in the assay on HL-60(TB) leukemia.
As to `COP(=O)(CC(F)(F)C(F)(F)F)OC`, the growth in the assay with NCI-H226 lung was -55.6% (active); in the assay with NCI-H322M lung it was 109%; in the assay on HOP-62 NSCLC it was 99.7%; with NCI-H460 lung, 95.9%; in the assay on NCI-H522 lung, -71.5% (active); in the assay with COLO 205 colon it was -59.3% (active). Further, the growth was 9.69% (active) with DU-145 prostate; 88.4% in the assay with SF-268 CNS; 100% with SF-295 CNS; 4.99% (active) with SF-539 CNS; -36.5% (active) in the assay on UACC-257 melanoma; -65.3% (active) with M14 melanoma. The growth in the assay on HCT-15 colon was -15.2% (active); with HT29 colon it was -35.5% (active); in the assay with SNB-19 CNS, 101%; in the assay on U251 CNS, 81.7%; in the assay on SK-MEL-5 melanoma, 80.8%; in the assay with UACC-62 melanoma, 65.3%. Further, the growth in the assay with SK-MEL-2 melanoma is 25.2%; with HL-60(TB) leukemia it was 8.78% (active).

The record behind these values is PubChem BioAssay (NCI).
